Source: PubChem (Johns Hopkins Ion Channel Center)
In the library only some 1.6% were active in any assay of this set; here they are far more common.
KCNQ2 pot – enhances the rat KCNQ2 potassium channel. O88943. CHO-K1 KCNQ2, FluxOR thallium flux fluorescence; active compounds read high. B-score at 10 µM. 310,000 tested, 0.54% active. AID 2239;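 active means fluorescence ratio B-score at least 3 SD of library B-scores, with initial fluorescence B-score within 3 of them, cut at about 5.3 in these data; same plate scores as AID 2156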;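 further: B-score of peak minus minimum over baseline fluorescence ratio after K+ and Tl+ stimulus; positive B-score means potentiation of KCNQ2 with more thallium influx and brighter signal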
KCNQ2 inh – KCNQ2 (rat) channel inhibition | 310,000 tested, 1.1% active | CHO-K1 KCNQ2, FluxOR thallium flux, 20 min; active compounds read low | O88943 | AID 2156 | B-score at 10 µM;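 active means fluorescence ratio B-score at most minus 3 library SDs, with starting brightness B-score within 2 library SDs, cut at about -5.5 in these data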
KCNQ2 inh conf – rat KCNQ2 channel inhibition, confirmatory screen; shares compounds with KCNQ2 inh; KCNQ2-expressing cells, thallium flux; active compounds read low; activity change, negative = inhibition, % at 10 µM; 1,000 tested, 57% active; AID 493025
KCNQ1 spec – selectivity of KCNQ2 inhibitors against human KCNQ1. activity change, negative = inhibition, % at 10 µM. 1,000 tested, 15% active. KCNQ1-expressing cells, FluxOR thallium flux fluorescence; active compounds read low. AID 493026. shares compounds with KCNQ2 inh;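 active means activity change at least 3 SD of negative controls below their mean in both duplicate wells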;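 further: CHO cells stably transfected with KCNQ1 and depolarized by potassium stimulus; peak minus minimum fluorescence over baseline after thallium addition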
Target sequence (P51787 whole entry, looked up): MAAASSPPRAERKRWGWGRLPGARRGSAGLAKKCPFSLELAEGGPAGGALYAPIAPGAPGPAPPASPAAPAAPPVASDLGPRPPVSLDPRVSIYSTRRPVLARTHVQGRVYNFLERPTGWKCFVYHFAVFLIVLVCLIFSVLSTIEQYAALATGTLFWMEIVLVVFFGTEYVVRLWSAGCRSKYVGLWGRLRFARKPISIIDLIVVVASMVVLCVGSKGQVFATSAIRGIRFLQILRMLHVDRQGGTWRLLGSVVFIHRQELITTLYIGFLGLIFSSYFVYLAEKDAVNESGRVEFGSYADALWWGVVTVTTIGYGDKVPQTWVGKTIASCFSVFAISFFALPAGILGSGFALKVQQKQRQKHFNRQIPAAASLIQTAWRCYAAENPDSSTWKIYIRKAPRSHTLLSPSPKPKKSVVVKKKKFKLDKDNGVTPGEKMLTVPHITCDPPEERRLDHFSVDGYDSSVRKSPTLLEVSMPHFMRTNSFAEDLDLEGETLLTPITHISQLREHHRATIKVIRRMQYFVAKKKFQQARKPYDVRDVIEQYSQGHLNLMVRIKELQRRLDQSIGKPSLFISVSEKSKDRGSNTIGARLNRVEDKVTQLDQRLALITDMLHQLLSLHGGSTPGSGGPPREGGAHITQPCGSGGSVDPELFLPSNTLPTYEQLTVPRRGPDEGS
CHO Tl ctr – counter-screen for KCNQ2 inhibitors: effect in parental CHO cells; shares compounds with KCNQ2 inh; thallium flux counter-screen; active compounds read low; activity change, % at 10 µM; 1,000 tested, 14% active; AID 493029
KCNQ2 inh confirm – confirmation of rat KCNQ2 potassium channel inhibitors; shares compounds with KCNQ2 inh; KCNQ2-expressing cells, automated patch clamp current; calls only at 10 µM; 550 tested, 49% active; AID 588531
A number is an active result; 0 = inactive; - = not tested or not shown; + = active, no number. Unless noted, how the calls were made is not given here.

SMILES	KCNQ2 pot	KCNQ2 inh	KCNQ2 inh conf	KCNQ1 spec	CHO Tl ctr	others
O=C(O)C1CCN(C(=O)c2ccccc2N2C(=O)[C@@H]3Cc4c([nH]c5ccccc45)C(c4cccc(Cl)c4)N3C2=O)CC1 (some centres undefined)	0	0	-	-	-
O=C(c1ccco1)N1CCN(C(=S)Nc2ccccc2C(F)(F)F)CC1	0	0	-	-	-
CSCCC(NC(=O)c1ccccc1Br)C(=O)N1CCCCCCC1 (centres undefined)	0	-9.6	-29%	0	0	KCNQ2 inh confirm=+
Cc1ccccc1SCC(=O)Nc1cc(C(F)(F)F)ccc1N1CCOCC1	0	-9.5	-30%	0	0	KCNQ2 inh confirm=0
O=C(NCc1ccccc1)NC1(C(=O)N2CCN3CCCC3C2)CCCCC1 (centres undefined)	0	0	-	-	-
CSc1nc(Cl)c(Cc2ccc(OC(C)C)cc2)c(N2CCOCC2)n1	0	-11.1	0	0	0
O=[N+]([O-])c1cccc(OCC(O)CN2CCN(S(=O)(=O)c3cc(Cl)ccc3Cl)CC2)c1 (centres undefined)	0	0	-	-	-
O=C(NCCn1cc(SCc2ccccc2)c2ccccc21)c1ccccc1F	0	-8.2	0	0	0
Cc1cc(C(=O)CCl)c(C)n1-c1c(C)n(C)n(-c2ccccc2)c1=O	-	0	-	-	-
C=CCn1c(SCC(C)=O)nc2scc(-c3ccc(C)o3)c2c1=O	-	0	-	-	-
CC(C)Cn1c(O)c(N=NC(=O)c2cccc(S(=O)(=O)N3CCCCC3)c2)c2ccccc21	0	-9.3	0	0	0
O=C(COc1ccc2ccccc2c1)N1c2ccccc2Sc2ccccc21	0	-8.9	-28%	0	0	KCNQ2 inh confirm=0
Cc1ccc(C(C)C)cc1OCCn1cncn1	0	0	-	-	-
O=C(OCc1nnc(-c2ccccc2)o1)c1cccc(S(=O)(=O)N2CCOCC2)c1	0	0	-	-	-
CC1CCCCC1NC(=S)NC(=O)c1sc2ccccc2c1Cl (centres undefined)	0	0	-	-	-
Cc1ccc(S(=O)(=O)CCC(=O)OCC(=O)Nc2cc(S(=O)(=O)N3CCOCC3)ccc2C)cc1	0	0	-	-	-
C/C(=N\NC(=O)c1nc2ccccn2c1C)c1cc2ccccc2o1	0	0	-	-	-
COc1ccc(OC)c(CCNC(=O)c2ccc3c(c2)N(Cc2ccc(F)cc2)CCS3)c1	-	0	-	-	-
CCOC(=O)C1CCN(C(=O)c2ccc(OCC(=O)Nc3ccc(OCC)cc3)c(OC)c2)CC1	-	0	-	-	-
CCN=c1scc(-c2ccc(F)cc2)n1/N=C/c1ccccn1	0	0	-	-	-
CCN(CC)CCCN(C(=O)c1ccccc1C)c1nc(-c2ccc(OC)cc2)cs1	0	0	-	-	-
CCc1ccc(-c2cc(C(=O)NCc3ccccn3)c3ccccc3n2)cc1	-	0	-	-	-
COc1cc(C2NC(=O)NC(C)=C2C(C)=O)ccc1O (centres undefined)	-	0	-	-	-
CCC(C)c1ccccc1OCCCCN1CCCC1 (centres undefined)	0	0	-	-	-
C/C(=C/CCC(C)C1CCC2(C)C3CCC4C(C)(C)C(=O)CCC4(C)C3=CCC12C)C(=O)O (centres undefined)	0	0	-	-	-
SMILES	KCNQ2 pot	KCNQ2 inh	KCNQ2 inh conf	KCNQ1 spec	CHO Tl ctr	others
NC1=NC(c2ccc(Cl)cc2)C(C(=O)c2ccccc2)N1 (centres undefined)	-	0	-	-	-
O=C(NCc1ccccc1Cl)c1cc2c(s1)CS(=O)(=O)C2	-	0	-	-	-
Cc1ccc(-n2nnnc2SCC(=O)c2cc(C)n(-c3cc(C)on3)c2C)c(C)c1	0	-7.5	0	0	0
COc1ccc(OC)c(NC(=O)C2CCCC2)c1	0	0	-	-	-
O=C(Cc1coc2ccc3ccccc3c12)NCc1ccccc1	0	0	-	-	-
Cn1c(CNC(=O)CCNC(=O)c2cccc(Cl)c2)cc(=O)n(C)c1=O	0	0	-	-	-
COc1ccc(Oc2ccc(C(F)(F)F)cc2NC(=O)c2ccc(F)cc2)cc1	-	0	-	-	-
O=C(Nc1cc(Cl)cc(Cl)c1)C(NCC1CCCO1)c1ccccc1 (centres undefined)	0	-7.8	0	0	0
O=C(Cn1cccc1C(=O)c1ccccc1)NCCCc1ccccc1	0	0	-	-	-
CCC(=O)N(CCC(c1ccc(C)cc1)c1ccco1)Cc1ccco1 (centres undefined)	0	-10	0	0	0
COc1ccc([N+](=O)[O-])c(S(=O)(=O)c2ccccc2)n1	0	-7.49	-28.5%	0	0	KCNQ2 inh confirm=+
Cn1c(CNC(=O)c2ccccc2F)cc2ccccc21	-	0	-	-	-
COc1cccc(N/C(C)=C/C(=O)c2ccc(Br)cc2)c1	0	-7.6	-41%	-47%	-33%	KCNQ2 inh confirm=0
CC(C)(C)n1nnnc1C(c1ccc(C#N)cc1)N1CCCC2(CCCCC2)C1 (centres undefined)	0	-7.1	-37%	-38%	-37%	KCNQ2 inh confirm=0
Cn1c(C(=O)N(Cc2ccccc2)Cc2ccccn2)cc2sccc21	0	-8.3	0	0	0
Cc1ccccc1NC(=O)Cc1nnc(SCC(=O)N2CCOCC2)n1C	-	0	-	-	-
N#CCC(=O)N1CCN(Cc2ccc3c(c2)OCO3)CC1	0	0	-	-	-
COc1cc(CNc2ccc3[nH]c(=O)[nH]c3c2)cc(Br)c1OCc1ccc(F)cc1	0	0	-	-	-
O=C(Cn1ncc2c([nH]c3ccccc32)c1=O)N1CCN(c2ccccn2)CC1	0	0	-	-	-
Cn1c(-c2ccc3c(c2)OCO3)cnc1NCc1cccc(Cl)c1	0	-9	0	0	0
COc1nc(SC)nc(Cl)c1Cc1ccc(OC(C)C)cc1	-	0	-	-	-
COc1ccc(NC(=O)Nc2c(O)ccc3ccccc23)cc1	0	0	-	-	-
CCOc1ccc(-n2cc(-c3ccccc3)c3c(=O)[nH]cnc32)cc1	0	0	-	-	-
COC(=O)C(NC(=O)c1ccccc1)(Nc1nc(C)cs1)C(F)(F)F (centres undefined)	0	-8.5	0	0	0
O=C(c1cnn2c(C(F)(F)F)cc(-c3ccco3)nc12)N1CCCCCC1	0	0	-	-	-
SMILES	KCNQ2 pot	KCNQ2 inh	KCNQ2 inh conf	KCNQ1 spec	CHO Tl ctr	others
CSC(SC)=C(C#N)C(=O)c1ccccc1	0	-7.92	0	0	0
Cc1cccc(N2CCN(C(=O)C(Cc3ccccc3)NC(N)=O)CC2)c1C (centres undefined)	0	0	-	-	-
Cc1ccc2c(c1)cc(CN(Cc1cccs1)C(=O)c1ccco1)c1nnnn12	0	0	-	-	-
CCC(=O)Nc1c(C)cc(C)cc1Cl	0	0	-	-	-
CC(=O)Nc1ccc(N2CC(C)(C)C2=O)cc1	0	0	-	-	-
Cc1cccc(CCNC(=O)COc2cc(=O)n(C)c3ccccc23)c1	-	0	-	-	-
C/C(=N\NC(=O)c1c[nH]c2ccccc12)c1ccccn1	-	0	-	-	-
COc1ccc(-c2[nH]ncc2-c2cnn(-c3ccccc3)c2)c(O)c1	0	-7.7	0	0	0
Cc1cccc(N2CCN(C(=O)C(Cc3ccccc3)n3cccc3)CC2)c1C (centres undefined)	0	-13	-43%	-34%	-31%	KCNQ2 inh confirm=0
[N-]=[N+]=NC1CC(CO)OC1n1ccc(=O)[nH]c1=O (centres undefined)	0	0	-	-	-
